# In the library only some 4.5% were active in any assay of this set; here they are far more common.
# PfHsp40 rescue: rescue of yeast from PfHsp40 toxicity, primary screen, S. cerevisiae, ATP luminescence; actives 0.68% (n = 340,000); S. cerevisiae expressing PfHsp40, growth rescue; growth rescue, % at 12.5 µM; in the data active = growth rescue above about 28%, passing the limit was not always enough;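 note: yeast W303a lacking pdr1 and pdr3 grown in galactose medium; growth measured after three days at 30 °C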
# PrP 5UTR inh: inhibition of PrP 5' UTR reporter expression | inhibition, % (test concentration not listed) | actives 0.35% (n = 340,000) | cell-based PrP 5' UTR mRNA reporter, plate reader | AID 488862, 2010; in the data active = inhibition above about 52%; note: 0 = median of the neutral control wells
# GDH-TPI inh: GDH-TPI coupling enzyme inhibitors, primary screen, artefact control for M. tuberculosis FBA inhibitor project, biochemical, absorbance, full deck. actives 1.2% (n = 360,000). AID 588335, 2011. inhibition, % at 4.8 µM. GDH-TPI coupled enzyme counterscreen, NADH absorbance; in the data active = inhibition above about 30%;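 note: 0% = DMSO wells and 100% = wells lacking the enzyme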
# Mtb FBA inh: Mtb FBA enzyme inhibitors, primary screen, biochemical, fluorescence, strain H37Rv; Fructose-bisphosphate aldolase (Mycobacterium tuberculosis (strain ATCC 25618 / H37Rv)), …; purified M. tuberculosis FBA, fluorescence read-out; inhibition, % at 1 µM; actives 2.3% (n = 360,000); in the data active = inhibition above about 27%;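 note: 0% = vehicle and 100% = reference inhibitor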
# Target sequence (P9WQA3 whole entry, looked up): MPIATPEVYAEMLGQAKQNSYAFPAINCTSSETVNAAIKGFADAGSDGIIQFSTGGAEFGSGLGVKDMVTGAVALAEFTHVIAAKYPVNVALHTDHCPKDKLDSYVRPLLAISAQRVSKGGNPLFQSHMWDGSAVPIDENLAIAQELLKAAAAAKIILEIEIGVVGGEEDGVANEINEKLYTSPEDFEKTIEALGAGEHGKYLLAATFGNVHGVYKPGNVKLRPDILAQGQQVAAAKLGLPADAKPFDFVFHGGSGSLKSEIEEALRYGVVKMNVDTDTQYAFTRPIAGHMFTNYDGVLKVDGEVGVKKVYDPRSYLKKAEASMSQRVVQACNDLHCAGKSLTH
# BJeLR lethal: MLPCN primary cell-based screen for lethality selective to Ras in HRASV12 cells; BJeLR (HRASV12) viability, CellTiter-Glo ATP luminescence, 48 h; inhibition, % (test concentration not listed); actives 0.17% (n = 300,000); AID 1554, 2009; in the data active = inhibition above about 50%
# PrPC TRFRET: inhibitors of human cell surface prion protein PrPC, primary screen, cell-based, TR-FRET. Major prion protein (Homo sapiens), P04156. actives 0.43% (n = 370,000). TR-FRET read-out. inhibition, % at 13.8 µM; in the data active = inhibition above about 24%; note: 0% = median of the test wells and 100% = reference compound wells
# * marks the source's active call; other numbers are inactive results; ? = inconclusive; . = no result given; + = active, no number; ! = not active in a repeat.
SMILES,PfHsp40 rescue,PrP 5UTR inh,GDH-TPI inh,Mtb FBA inh,BJeLR lethal,PrPC TRFRET
CC(C)(C)c1ccc(C(=O)Nc2cc(Cl)ccc2-c2nn[nH]n2)cc1,.,.,.,.,.,1.8
COc1cc2c(cc1OC)C(=O)N1[C@H]3c4ccccc4OC[C@@H]3[C@H](c3ccccc3)[C@]1(C)C(=O)N2,63.5*,-117.6,7.9,1.0,.,2.8
C=CCn1c(SCC(=O)Nc2ccc(CCCC)cc2)nnc1-c1ccc(Cl)cc1,.,.,.,.,.,-2.1
Cc1ccc2nc3c(cc(C(=O)NC4CCCC4)c(=N)n3C3CCCCC3)c(=O)n2c1,?,-19.8,14.2,134.4*,-0.7,-20.9
COc1ccc(OC)c(C(c2c(O)c3ccccc3oc2=O)c2c(C)n(C)n(-c3ccccc3)c2=O)c1 (stereo unspecified),45.9*,.,-2.6,4.0,-10.2,0.7
CC(C)(C)C(=O)Nc1cc2c3c(c1)CCN3C(=O)CC2,-1.4,-4.5,6.0,0.1,3.8,-2.7
COc1ccc(C2/C(=C(/O)c3ccc(C)cc3)C(=O)C(=O)N2C)cc1 (stereo unspecified),-1.2,-12.7,32.5*,-0.8,-0.2,-0.8
C[C@H]1CCCN1c1cccc2c1S(=O)(=O)N(C1CC1)CCCO2,.,.,.,.,.,-2.3
O=C(OCCCCSc1nnc(-c2cccc3ccccc23)o1)c1ccc(F)cc1,.,.,.,.,.,-5.7
COC(=O)[C@H](C(C)C)N(CCCc1cn(CC2CCCCC2)nn1)S(=O)(=O)c1ccccc1Br,.,.,.,.,.,1.5
CCN(CC)c1ccc2c(c1)oc(=O)c1c(Cl)cc(=O)oc12,3.2,4.3,35.0*,4.4,30.7,.
Cc1nc(SCc2ccc(F)cc2)n[nH]1,-0.7,-24.8,-4.8,2.2,-28.7,-10.0
O=C(Nc1ccc(-c2nc3ccc(NC(=O)c4cccs4)cc3[nH]2)cc1)c1cccs1,0.0,12.0,50.6*,3.6,18.6,18.5
CN(C)CCCNc1oc(-c2ccc(Cl)cc2)nc1C#N,1.5,-22.6,17.1,172.7*,15.9,-2.6
C=CCC1c2cccc(C(=O)O)c2C(=O)N1c1cccc(C)c1 (stereo unspecified),158.6*,-28.1,12.0,-1.6,-13.3,1.9
CN(C)c1cccc(-c2cnc(N3CCC(C(N)=O)CC3)nc2)c1,.,.,.,.,.,5.6
O=c1c(-c2n[nH]c(=S)n2-c2ccccc2)cccn1Cc1cccc(Cl)c1,-1.0,-17.5,2.8,-1.7,-7.9,-0.5
CCC/C(C)=N/NC(=O)c1ccccc1O,-0.9,-11.4,5.3,-2.4,2.5,4.4
C[C@@H]1CCN(C2CC2)S(=O)(=O)c2ccc(N3CC[C@H](O)C3)cc2O1,.,.,.,.,.,6.8
CCN(CC)C(=O)c1ccc(NC(=O)Nc2ccccc2F)cc1,-3.3,43.6,0.0,-1.9,54.9*,3.9
COC(=O)c1cc2c(c3c4cc(C)ccc4n(C(=O)c4ccccc4)c13)C(=O)N(Cc1ccccc1)C2,.,.,.,.,.,3.6
O=C1c2ccccc2-c2nnc(-c3ccccc3)cc21,-2.2,-38.5,3.1,-2.7,12.0,-10.0
CC(=O)N1N=C(c2ccc(C)cc2)CC1c1ccco1 (stereo unspecified),-1.0,-20.4,5.0,3.7,-4.2,9.0
O=C(CNCC1(N2CCOCC2)CCCCC1)Nc1ccc(Cl)cc1,-1.2,-4.6,5.5,4.1,8.2,-4.0
CC(=O)Nc1ccc(S(=O)(=O)Nc2nc3ccccc3nc2Nc2ccc(N)cc2)cc1,-1.2,6.5,31.2*,8.2,-6.6,-3.3
SMILES,PfHsp40 rescue,PrP 5UTR inh,GDH-TPI inh,Mtb FBA inh,BJeLR lethal,PrPC TRFRET
COc1ccc2[nH]c3c(=O)n(/N=C/[C@H]4C(C)C=C(C)CC4C)c(=O)[nH]c3c2c1 (stereo partly specified),0.6,8.0,10.6,155.8*,-2.7,-4.6
CCc1cc(=O)oc2c(CNCc3ccccc3F)c(O)c(Cl)cc12,0.2,-15.1,22.9,+,8.8,6.3
COc1ccccc1N1CCN(S(=O)(=O)c2ccc3c(c2)CCC(=O)N3)CC1,.,.,.,.,.,-2.0
CCN(c1ccc(OCC(=O)OCC(=O)Nc2ccc(F)c(F)c2F)cc1)S(=O)(=O)c1ccccc1,0.2,-10.2,1.4,-2.2,.,.
O=C(CC1OC(=O)c2ccccc21)c1ccco1 (stereo unspecified),0.7,-22.7,41.4*,-2.5,1.3,-10.3
CCOC(=O)c1sc2nc(CC(=O)OC)nc(NCC(=O)OC)c2c1C,-1.9,-25.2,14.1,125.9*,-1.7,-4.8
CNC(=O)C1CCN(S(=O)(=O)c2c(C)noc2/C=C/N(C)C)CC1,-1.0,-10.9,34.8*,-4.2,8.5,-3.1
C[C@@H]1CN([C@@H](C)CO)S(=O)(=O)c2ccc(Br)cc2O[C@@H]1CN(C)Cc1ccc2c(c1)OCO2,.,.,.,.,.,-5.8
CSc1ncccc1C(=O)N1CCN(S(=O)(=O)c2ccc3ccccc3c2)CC1,1.2,-15.7,0.6,-0.6,.,-2.9
Cc1cc(C)cc(OCC(=O)N(C)CC(=O)Nc2ccc(Cl)c(C(F)(F)F)c2)c1,50.6*,-30.0,-4.2,-4.4,.,-1.3
Cc1ccccc1CS(=O)(=O)Cc1ccc(C(=O)Nc2cccc(C)c2C)o1,.,.,.,.,.,6.1
CCCCOC(=O)/C=C/c1ccc(OC(=O)OC)c(OC(=O)OC)c1,286.6*,-39.9,7.1,0.7,-0.6,-12.7
COc1ccc(CN=C(Nc2ccccc2)SC2CC(=O)NC2=O)cc1 (stereo unspecified),-1.1,-40.2,-0.6,-2.7,-7.9,2.0
COc1ccc(C2C3=C(CCCC3=O)Nc3nc(C(F)(F)F)nn32)cc1OC (stereo unspecified),-0.4,-21.0,0.6,0.8,-0.9,1.0
O=C1NC(=O)/C(=C\c2ccc(Oc3ccc([N+](=O)[O-])cn3)cc2)S1,-0.8,-16.6,35.1*,-2.3,1.2,-12.7
CCOc1cc(/C=N/Nc2ccc(C(=O)O)cc2)ccc1OC(=O)c1ccccc1C,0.1,-28.0,50.6*,-2.3,-2.6,2.0
CCN(CC(=O)Nc1cc(Cl)ccc1C)c1ncnc2sc(C)c(C)c12,33.0*,-17.9,1.5,0.7,0.8,11.4
Nc1ccc2nn(-c3cc([N+](=O)[O-])ccc3O)nc2c1,0.2,-15.6,17.9,-1.0,10.9,-9.6
O=C(/C=C/c1ccco1)Nc1sc2c(c1C(=O)O)CCC2,-1.2,-16.6,23.9,-3.5,9.0,-18.6
CN1C(=O)CSc2ccc(NC(=O)N3CCN(c4ccccc4)CC3)cc21,-0.4,-18.7,-3.1,-0.1,12.6,-2.8
C=CCN(CC#CC1=CCCCC1)CC1CC1,.,.,.,.,.,-0.4
CC(C)n1c(=O)c2ccccc2n1Cc1cn(Cc2cccs2)nn1,.,.,.,152.3*,.,-2.2
Cn1c(=O)c2[nH]c(NN=Cc3cccc(Br)c3)nc2n(C)c1=O,-0.9,-18.9,36.8*,-2.7,.,-14.8
